Reference: the supplement of paper PMC11732987, “Enantioselective OTUD7B fragment discovery through chemoproteomics screening and high-throughput optimisation” (Communications Chemistry, 2025)

Assays:
Test in all cases: log2 ratio of Biotin-Ahx-Ub-VS probe labelling (fragment/DMSO); higher = less target engagement (more negative = stronger competition), active = hit call of the paper (q ≤ 0.05, log2 ratio ≤ -1)
Settings in all cases: compound concentration: 200 uM; treatment time: 3 h
USP34 = USP34 (UniProt Q70CQ2)
Outline: (§1)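 Triplicate samples of HEK293T lysate, 495 µg each, received fragment at 200 µM or vehicle for 3 h, followed by Biotin-Ahx-Ub-VS (0.5 µM final) for 1 h. After NeutrAvidin enrichment of labelled DUBs and LysC/trypsin digestion, peptides were run by diaPASEF LC-MS/MS. The values are average log2 fragment/vehicle ratios from global-median-normalised Spectronaut label-free quantities, tested by unpaired t-test on proteins having ≥2 unique peptides.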

USP36 = biological target: T1, USP36 (UniProt Q9P275)
T1 sequence (whole entry): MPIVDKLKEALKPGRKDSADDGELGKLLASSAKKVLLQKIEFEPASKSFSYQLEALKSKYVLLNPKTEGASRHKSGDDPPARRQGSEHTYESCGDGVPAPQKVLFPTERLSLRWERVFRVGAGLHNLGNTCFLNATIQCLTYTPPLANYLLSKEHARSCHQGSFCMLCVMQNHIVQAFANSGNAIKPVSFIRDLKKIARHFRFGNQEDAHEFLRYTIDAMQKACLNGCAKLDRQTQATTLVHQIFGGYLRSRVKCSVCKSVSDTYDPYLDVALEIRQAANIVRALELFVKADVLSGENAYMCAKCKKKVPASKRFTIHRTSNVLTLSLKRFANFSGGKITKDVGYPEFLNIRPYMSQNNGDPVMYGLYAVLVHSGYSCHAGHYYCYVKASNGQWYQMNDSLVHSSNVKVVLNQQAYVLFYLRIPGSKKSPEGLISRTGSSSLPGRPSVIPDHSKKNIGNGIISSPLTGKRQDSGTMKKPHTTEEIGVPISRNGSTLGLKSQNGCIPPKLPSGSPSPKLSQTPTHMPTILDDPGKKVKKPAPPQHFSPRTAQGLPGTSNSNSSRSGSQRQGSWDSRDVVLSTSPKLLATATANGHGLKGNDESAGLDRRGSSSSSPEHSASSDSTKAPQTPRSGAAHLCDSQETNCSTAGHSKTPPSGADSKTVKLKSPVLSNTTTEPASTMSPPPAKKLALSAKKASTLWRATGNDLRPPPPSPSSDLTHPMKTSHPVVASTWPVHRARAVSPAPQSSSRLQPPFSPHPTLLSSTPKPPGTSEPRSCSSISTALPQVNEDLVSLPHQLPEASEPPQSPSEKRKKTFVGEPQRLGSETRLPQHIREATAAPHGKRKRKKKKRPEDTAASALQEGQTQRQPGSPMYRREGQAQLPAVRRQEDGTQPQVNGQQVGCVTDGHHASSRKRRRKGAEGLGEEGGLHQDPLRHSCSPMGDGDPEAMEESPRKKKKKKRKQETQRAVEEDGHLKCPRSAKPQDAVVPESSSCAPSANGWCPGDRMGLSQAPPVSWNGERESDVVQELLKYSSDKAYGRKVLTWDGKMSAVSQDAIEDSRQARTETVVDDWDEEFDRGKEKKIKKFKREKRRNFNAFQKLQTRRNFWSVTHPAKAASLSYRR
Outline: as §1

USP38 = biological target: T2, USP38 (UniProt Q8NB14)
T2 sequence (whole entry): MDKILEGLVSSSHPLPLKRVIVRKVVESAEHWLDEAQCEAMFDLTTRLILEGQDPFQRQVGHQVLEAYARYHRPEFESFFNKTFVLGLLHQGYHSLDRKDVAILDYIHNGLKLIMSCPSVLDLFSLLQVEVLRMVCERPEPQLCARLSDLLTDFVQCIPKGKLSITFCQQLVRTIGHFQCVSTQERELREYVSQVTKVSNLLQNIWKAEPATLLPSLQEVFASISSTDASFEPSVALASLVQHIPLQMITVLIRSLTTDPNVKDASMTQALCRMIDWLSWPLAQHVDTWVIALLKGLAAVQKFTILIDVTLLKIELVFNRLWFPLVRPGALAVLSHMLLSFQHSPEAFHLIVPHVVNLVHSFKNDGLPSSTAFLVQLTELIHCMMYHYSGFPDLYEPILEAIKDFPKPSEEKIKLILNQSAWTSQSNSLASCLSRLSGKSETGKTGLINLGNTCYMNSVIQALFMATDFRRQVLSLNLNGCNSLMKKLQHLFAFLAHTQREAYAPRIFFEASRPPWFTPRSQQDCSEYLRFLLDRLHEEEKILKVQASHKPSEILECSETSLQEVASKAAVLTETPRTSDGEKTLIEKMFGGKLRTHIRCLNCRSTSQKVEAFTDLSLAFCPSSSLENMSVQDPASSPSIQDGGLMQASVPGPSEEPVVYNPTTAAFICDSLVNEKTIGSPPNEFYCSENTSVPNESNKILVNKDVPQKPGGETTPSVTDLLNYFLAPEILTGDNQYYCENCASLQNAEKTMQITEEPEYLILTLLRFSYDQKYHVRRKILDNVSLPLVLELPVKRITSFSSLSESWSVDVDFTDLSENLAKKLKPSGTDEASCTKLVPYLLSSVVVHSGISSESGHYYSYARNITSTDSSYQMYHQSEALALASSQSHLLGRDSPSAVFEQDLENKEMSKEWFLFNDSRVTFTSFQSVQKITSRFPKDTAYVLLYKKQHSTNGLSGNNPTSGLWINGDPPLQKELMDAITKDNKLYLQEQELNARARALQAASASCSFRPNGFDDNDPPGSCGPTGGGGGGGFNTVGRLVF
Outline: as §1

USP39 = biological target: T3, USP39 (UniProt Q53GS9)
T3 sequence (whole entry): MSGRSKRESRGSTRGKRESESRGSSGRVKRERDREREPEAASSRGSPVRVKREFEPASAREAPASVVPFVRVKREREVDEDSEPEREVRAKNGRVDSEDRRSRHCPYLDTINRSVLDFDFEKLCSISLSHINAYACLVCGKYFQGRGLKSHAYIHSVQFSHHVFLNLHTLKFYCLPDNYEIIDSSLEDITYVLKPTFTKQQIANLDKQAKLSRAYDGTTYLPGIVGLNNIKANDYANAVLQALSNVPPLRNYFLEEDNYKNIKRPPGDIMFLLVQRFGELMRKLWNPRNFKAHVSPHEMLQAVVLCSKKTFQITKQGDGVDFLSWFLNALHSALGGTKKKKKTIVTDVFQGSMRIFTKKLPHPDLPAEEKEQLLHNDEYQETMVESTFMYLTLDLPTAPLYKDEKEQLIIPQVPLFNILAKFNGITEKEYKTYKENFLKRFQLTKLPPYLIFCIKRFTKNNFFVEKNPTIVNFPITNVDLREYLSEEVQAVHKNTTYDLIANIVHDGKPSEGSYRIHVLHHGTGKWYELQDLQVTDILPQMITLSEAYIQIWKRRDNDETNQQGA
Outline: as §1

USP4 = biological target: T4, USP4 (UniProt Q13107)
T4 sequence (whole entry): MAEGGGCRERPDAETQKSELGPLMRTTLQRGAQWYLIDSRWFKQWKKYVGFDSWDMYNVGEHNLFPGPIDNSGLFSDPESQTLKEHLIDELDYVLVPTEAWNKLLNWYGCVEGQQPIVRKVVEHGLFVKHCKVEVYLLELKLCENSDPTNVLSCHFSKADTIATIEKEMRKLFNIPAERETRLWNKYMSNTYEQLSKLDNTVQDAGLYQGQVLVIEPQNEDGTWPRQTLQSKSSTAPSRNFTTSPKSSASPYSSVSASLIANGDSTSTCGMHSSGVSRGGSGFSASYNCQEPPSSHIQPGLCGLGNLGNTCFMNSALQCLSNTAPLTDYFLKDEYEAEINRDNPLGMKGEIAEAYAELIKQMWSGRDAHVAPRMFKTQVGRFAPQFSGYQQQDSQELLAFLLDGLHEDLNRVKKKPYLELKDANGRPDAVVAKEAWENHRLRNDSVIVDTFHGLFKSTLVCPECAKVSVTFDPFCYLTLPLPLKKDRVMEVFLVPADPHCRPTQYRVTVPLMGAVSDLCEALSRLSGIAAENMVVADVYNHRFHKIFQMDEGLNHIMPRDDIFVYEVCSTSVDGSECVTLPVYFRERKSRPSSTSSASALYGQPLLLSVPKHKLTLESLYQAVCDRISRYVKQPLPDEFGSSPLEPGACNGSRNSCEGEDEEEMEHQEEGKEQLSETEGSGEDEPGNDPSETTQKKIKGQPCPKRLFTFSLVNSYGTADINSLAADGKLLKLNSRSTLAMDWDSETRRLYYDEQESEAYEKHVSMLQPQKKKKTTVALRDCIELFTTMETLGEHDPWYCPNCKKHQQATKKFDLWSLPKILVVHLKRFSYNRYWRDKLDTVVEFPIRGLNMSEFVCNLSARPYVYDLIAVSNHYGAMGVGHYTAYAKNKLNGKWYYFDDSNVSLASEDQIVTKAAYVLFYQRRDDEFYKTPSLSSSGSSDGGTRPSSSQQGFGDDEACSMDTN
Outline: as §1

Measured: log2 ratio of Biotin-Ahx-Ub-VS probe labelling

Sequence of USP34 (Q70CQ2 whole entry, the tested form may be a part): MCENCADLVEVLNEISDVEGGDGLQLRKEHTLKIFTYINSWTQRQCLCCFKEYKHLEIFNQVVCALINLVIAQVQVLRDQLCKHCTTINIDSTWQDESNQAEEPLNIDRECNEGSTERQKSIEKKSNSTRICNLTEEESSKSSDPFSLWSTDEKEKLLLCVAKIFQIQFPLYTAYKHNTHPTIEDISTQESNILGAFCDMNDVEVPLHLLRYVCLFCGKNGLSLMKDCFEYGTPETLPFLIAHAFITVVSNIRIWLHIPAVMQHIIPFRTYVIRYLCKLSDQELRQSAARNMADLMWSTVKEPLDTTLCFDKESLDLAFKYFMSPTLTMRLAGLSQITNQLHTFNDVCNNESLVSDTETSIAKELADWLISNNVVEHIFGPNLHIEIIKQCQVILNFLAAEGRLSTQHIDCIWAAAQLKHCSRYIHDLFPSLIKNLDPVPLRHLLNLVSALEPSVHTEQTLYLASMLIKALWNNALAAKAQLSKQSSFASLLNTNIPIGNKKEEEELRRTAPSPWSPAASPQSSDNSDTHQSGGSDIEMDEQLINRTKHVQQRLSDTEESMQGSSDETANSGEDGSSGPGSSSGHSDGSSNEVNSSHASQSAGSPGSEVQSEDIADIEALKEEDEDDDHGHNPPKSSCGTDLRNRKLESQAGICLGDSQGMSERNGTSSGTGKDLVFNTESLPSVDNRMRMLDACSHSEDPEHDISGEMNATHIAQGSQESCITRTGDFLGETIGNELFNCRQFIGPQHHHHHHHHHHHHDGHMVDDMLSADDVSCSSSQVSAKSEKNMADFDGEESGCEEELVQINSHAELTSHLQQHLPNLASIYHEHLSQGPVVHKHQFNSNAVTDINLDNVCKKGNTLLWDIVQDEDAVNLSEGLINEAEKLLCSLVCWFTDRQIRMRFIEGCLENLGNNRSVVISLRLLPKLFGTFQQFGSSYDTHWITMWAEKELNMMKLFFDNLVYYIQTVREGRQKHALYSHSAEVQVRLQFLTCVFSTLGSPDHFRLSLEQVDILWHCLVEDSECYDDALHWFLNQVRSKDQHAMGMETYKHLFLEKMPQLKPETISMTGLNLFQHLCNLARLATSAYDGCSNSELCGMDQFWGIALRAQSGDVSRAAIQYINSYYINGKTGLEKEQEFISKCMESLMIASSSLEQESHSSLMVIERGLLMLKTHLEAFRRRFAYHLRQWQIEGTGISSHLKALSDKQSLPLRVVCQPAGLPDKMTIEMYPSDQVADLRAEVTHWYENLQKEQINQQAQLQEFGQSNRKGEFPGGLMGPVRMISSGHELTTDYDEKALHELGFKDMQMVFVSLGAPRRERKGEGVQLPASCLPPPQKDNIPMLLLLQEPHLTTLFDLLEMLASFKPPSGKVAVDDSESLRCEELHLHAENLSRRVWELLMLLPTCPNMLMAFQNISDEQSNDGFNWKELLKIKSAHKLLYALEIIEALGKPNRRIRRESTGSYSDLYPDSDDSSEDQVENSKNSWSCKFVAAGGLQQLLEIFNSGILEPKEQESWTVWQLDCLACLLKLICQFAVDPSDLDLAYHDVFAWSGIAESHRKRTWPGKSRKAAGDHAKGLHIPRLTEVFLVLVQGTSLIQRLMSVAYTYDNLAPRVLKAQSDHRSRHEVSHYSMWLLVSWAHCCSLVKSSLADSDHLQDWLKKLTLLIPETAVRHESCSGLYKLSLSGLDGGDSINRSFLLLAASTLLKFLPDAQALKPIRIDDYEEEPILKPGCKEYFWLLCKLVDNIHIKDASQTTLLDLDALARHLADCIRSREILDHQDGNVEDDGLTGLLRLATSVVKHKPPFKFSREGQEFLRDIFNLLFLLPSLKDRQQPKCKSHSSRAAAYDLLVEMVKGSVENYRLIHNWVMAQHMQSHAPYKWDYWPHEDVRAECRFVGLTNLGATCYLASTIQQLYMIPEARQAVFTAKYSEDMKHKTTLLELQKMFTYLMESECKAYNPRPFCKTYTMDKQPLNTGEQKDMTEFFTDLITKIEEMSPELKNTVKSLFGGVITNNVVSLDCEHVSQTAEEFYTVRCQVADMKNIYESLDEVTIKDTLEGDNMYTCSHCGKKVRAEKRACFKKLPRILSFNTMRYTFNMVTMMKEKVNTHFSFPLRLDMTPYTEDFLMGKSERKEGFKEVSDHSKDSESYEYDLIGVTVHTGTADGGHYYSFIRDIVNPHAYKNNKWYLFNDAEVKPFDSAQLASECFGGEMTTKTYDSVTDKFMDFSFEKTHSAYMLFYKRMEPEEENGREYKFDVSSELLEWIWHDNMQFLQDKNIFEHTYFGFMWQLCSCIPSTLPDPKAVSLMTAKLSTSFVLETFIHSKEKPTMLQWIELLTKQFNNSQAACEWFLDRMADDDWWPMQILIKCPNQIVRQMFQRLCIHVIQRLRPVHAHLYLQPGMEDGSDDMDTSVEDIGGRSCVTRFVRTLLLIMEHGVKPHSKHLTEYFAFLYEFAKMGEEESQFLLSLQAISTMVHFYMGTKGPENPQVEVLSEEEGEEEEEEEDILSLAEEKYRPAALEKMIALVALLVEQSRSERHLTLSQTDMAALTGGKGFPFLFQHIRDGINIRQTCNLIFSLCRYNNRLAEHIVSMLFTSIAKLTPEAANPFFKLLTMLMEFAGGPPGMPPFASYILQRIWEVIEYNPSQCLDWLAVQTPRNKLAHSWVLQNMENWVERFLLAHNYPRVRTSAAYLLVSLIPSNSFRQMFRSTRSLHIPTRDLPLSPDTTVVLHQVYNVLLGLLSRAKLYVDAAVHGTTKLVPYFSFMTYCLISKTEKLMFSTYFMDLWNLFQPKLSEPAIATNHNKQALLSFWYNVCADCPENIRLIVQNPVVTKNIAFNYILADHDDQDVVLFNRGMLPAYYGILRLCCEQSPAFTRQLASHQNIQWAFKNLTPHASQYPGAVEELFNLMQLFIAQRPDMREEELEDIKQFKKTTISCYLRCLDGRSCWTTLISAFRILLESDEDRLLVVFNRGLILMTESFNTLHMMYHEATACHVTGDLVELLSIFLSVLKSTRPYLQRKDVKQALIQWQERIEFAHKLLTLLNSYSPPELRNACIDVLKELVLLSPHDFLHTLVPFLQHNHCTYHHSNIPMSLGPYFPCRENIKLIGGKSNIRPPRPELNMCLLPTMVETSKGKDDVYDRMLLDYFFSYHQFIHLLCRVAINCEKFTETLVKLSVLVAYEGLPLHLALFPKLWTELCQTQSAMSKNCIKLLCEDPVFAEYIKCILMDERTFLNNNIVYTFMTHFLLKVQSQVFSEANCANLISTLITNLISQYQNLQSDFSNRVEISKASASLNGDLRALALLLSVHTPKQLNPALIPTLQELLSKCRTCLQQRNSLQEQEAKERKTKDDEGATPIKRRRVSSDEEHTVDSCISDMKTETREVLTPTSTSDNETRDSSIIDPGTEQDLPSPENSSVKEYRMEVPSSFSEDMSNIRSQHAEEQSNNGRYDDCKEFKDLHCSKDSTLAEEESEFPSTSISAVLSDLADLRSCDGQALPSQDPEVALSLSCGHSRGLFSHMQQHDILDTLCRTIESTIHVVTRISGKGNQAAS

O=C(CCl)N1CCC(S(=O)(=O)c2ccc(F)cc2)CC1
inactive: USP34 -0.128 | USP36 -0.00998 | USP38 -0.00588 | USP39 0.031 | USP4 -0.218
